The structures appear in SMILES notation. Where “and” joins values, the source holds several entries; their conditions need not be identical. Equal values may be shown once. About 1,500 (0.58%) of roughly 260,000 compounds were called active. Not shown: some 5% with an inconclusive outcome. Not all results are given here. Measured potencies and affinities stand elsewhere. Values without a mark were called inactive.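 Rule for the calls: active = inhibition above a set limit at one or more doses, reproduced on every date tested; inconclusive = results disagree between test dates, or hit never tested in dose response; inactive = the rest.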

We go through 98 compounds from PubChem BioAssay AID1117319 (Southern Research Institute, 2015).

The assay deals with Virion infectivity factor (Human immunodeficiency virus type 1 group M subtype B (isolate BH10)) + Virion infectivity factor (Human immunodeficiency virus type 1 group M subtype B (isolate BRU/LAI)) + Virion infectivity factor (Human immunodeficiency virus type 1 group M subtype B (isolate PCV12)) + Virion infectivity factor (Human immunodeficiency virus type 1 group M subtype B (isolate HXB2)) + DNA dC->dU-editing enzyme APOBEC-3G (Homo sapiens) (UniProt P69720+P69721+P69722+P69723+Q9HC16). Kind of assay: HIV-1 Vif–A3G interaction blockers – biochemical, TR-FRET, GST-Vif 1-94, biotin-A3G peptide, dose response retest, primary screen (AID 1117319).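 Note: Vif residues 1-94 fused to GST binding biotinylated APOBEC3G peptide 110-148; 0% = full assay without inhibitor and 100% = GST in place of GST-Vif.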 Particulars: TR-FRET GST-Vif / biotin-A3G peptide binding; stronger effect = higher value. (In general: TR-FRET usually uses a lanthanide donor and a delayed reading to cut background.)
On to `COc1ccc2c(c1OC)C(=O)OC2CC(=O)c1ccc2c(c1)OCO2` (stereo not drawn), for which the inhibition was -2.78%.
As to `CCOC(=O)CSc1ccc2nnc(-c3ccncc3)n2n1`, the inhibition is 3.55%.
For the compound `Cc1ccc(NC(=O)C2CCC2)cc1S(=O)(=O)N1CCCCCC1`, the inhibition is 0.74%.
To `O=S(=O)(NCC(c1cccnc1)N1CCOCC1)c1ccc(Cl)cc1` (stereo not drawn) belongs 1.91%.
As for `CC(C)c1ccccc1NC(=O)Cn1c(/C=C/c2ccccc2)nc2ccccc21`, the inhibition was 2.28%.
Consider `Cc1cc(N/N=C/c2ccc(N(C)C)cc2)nc(NCc2ccccc2)n1`, for which the inhibition was 7.69%.
For the compound `CC(=O)c1ccc(S(=O)(=O)NCc2cccnc2)cc1`, the inhibition was 0.59%.
In the case of `COc1cc(C(C)=O)ccc1OCC(=O)N1CCCC1c1ccc2c(c1)OCCCO2` (stereo not drawn), the inhibition is -2.26%.
For the compound `CCCCn1c(SCC(=O)NCCOC)nc2ccc(N3CCOCC3)cc2c1=O`, the inhibition is 32.1% and 5.24%.
With `CCCCn1c(SCC(=O)NCc2ccccc2)nc2ccc(N3CCOCC3)cc2c1=O`, the inhibition was 18.7%.
As for `CCCC(=O)Nc1cc(C)c(NC(=O)Cc2ccccc2)cn1`, the inhibition was -1.31%.
With `CCN(CC)c1cc(Cl)c2nonc2c1N`, the inhibition was 0.28%.
For the compound `Nc1c(N2CCCC2)cc(Cl)c2nonc12`, the inhibition was 22.8%.
With `CCOC(=O)N1CCN(C(=O)c2c(-c3ccccc3)noc2C)CC1` the figure was -4.55%.
For `Cc1onc(-c2c(Cl)cccc2Cl)c1C(=O)NCc1ccco1`, the inhibition is 2.61%.
Take `COc1cccc(-c2cc(C(=O)NCc3ccco3)no2)c1`: the inhibition was 2.27%.
Regarding `Cc1onc(-c2c(F)cccc2Cl)c1C(=O)NCc1ccco1`, the inhibition is 0.03%.
To `O=C(NCc1ccco1)c1cc(-c2ccccc2)on1` belongs -2.43%; to `O=C(NCCCn1ccnc1)C(=O)NCC1OCCN1S(=O)(=O)c1ccccc1` (stereo not drawn), 20.3%.
Regarding `Cc1ccc(S(=O)(=O)N2CCCc3ccccc32)cc1`, the inhibition is 3.67%.
With `Cc1ccc(-c2sc(C(=O)NN)c(C)c2C#N)cc1`, the inhibition is -0.1%.
To `CCc1noc(C)c1C(=O)NC1CCCc2c1cnn2-c1cc(C)cc(C)c1` (stereo not drawn) belongs -1.36%.
For `O=C1N[C@@H](c2ccccc2)COC(=O)[C@H](Cc2ccc(F)cc2)CC/C=C/C[C@H]1CC(=O)N(CCO)Cc1ccccc1`, the inhibition was 3.93%.
For the compound `COc1cccc(-c2cccc(NC(=O)C3CCN(CCCn4cccn4)CC3)c2)c1`, the inhibition was 6%.
For the compound `CCn1nc(C(=O)Nc2cc(Cl)ccc2-n2cncn2)c2ccccc2c1=O`, the inhibition was -6.28%.
As for `C=CCn1c(O)c(C(CC)=NCc2cccnc2)c(=O)[nH]c1=O`, the inhibition was 7.28%.
For `C=CCn1c(O)c(C(CC)=Nc2ccccc2NC(=O)CC)c(=O)[nH]c1=O`, the inhibition was 30.8%.
Turning to `Cc1ccc(OCc2n[nH]c(=S)n2Cc2ccccc2)cc1`, the inhibition was 24.6%.
As for `O=C(Cc1ccccc1)Nc1ccc(N2CCN(Cc3ccccc3F)CC2)cc1`, the inhibition is 6.73%.
With `COC(=O)C1CCN(C(=O)CCCOc2ccccc2)CC1` the figure was 8.9%; with `CC(=O)Nc1ccc(SCC(=O)Nc2ccccc2N2CCOCC2)cc1`, -9.09%; with `COC(=O)c1cc(C(=O)OC)cc(S(=O)(=O)Nc2ccc(Cl)c(N)c2)c1`, -4.45%.
`CN=c1scc(C)n1/N=C/c1ccc2c(c1)OCO2`: the inhibition is 13.4%.
For the compound `C=CCN=c1scc(-c2ccccc2)n1/N=C/c1ccccn1`, the inhibition is 11.2%.
On to `COc1ccc(O)c(/C=N/n2c(-c3ccco3)csc2=Nc2cccnc2)c1`, for which the inhibition is 6.77%.
As to `Oc1ccc(/C=N/n2c(-c3ccco3)csc2=Nc2cccnc2)c(O)c1`, the inhibition was 21%.
Take `CN1CCN(CC(O)COc2ccccc2)CC1` (stereo not drawn): the inhibition was -7.2%.
`CCCCNc1oc(-c2cccs2)nc1S(=O)(=O)c1ccccc1`: the inhibition is -0.64%.
`CC(C)(CNC(=O)c1cccs1)CNC(=O)c1cccs1`: the inhibition is 0.17%.
With `O=C(CSc1nccc(=O)[nH]1)NCc1ccc2c(c1)OCO2`, the inhibition is 3.96%.
As to `CCOC(=O)N1CCN(CC(O)COCCC23CC4CC(CC(C4)C2)C3)CC1` (stereo not drawn), the inhibition is 13.8%.
Take `O=C1CCCc2c1sc1nc3n(c(=O)c21)CCCCC3`: the inhibition was 2.33%.
Consider `O=c1c2c3c(sc2nc2n1CCCCC2)CCCCC3`, for which the inhibition was 0.94%.
To `Nc1ncnc2c1CN(Cc1ccccc1)CC2` belongs -5.85%.
With `CC1(C)CC(=O)C2=C(C1)OC(N)=C(C#N)C2c1ccccc1` (stereo not drawn) the figure was 3.85%; with `N#CC1(Nc2ccc([N+](=O)[O-])cc2)CCCC1`, 10.3%; with `CCOC(=O)C1=C(COC(=O)/C=C/c2ccc(C)o2)NC(=O)NC1C` (stereo not drawn), -5.28%.
Regarding `CCOC(=O)C1=C(COC(=O)/C=C/c2ccc(Cl)cc2)NC(=O)NC1C` (stereo not drawn), the inhibition is 2.25%.
Take `O=C(O)/C=C/c1ccccc1Oc1ccccc1`: the inhibition is -6.82%.
In the case of `Cc1ccc(N=C2NC(=O)/C(=C/c3cccn3C)S2)cc1C`, the inhibition is -3.5%.
Regarding `COc1ccc(CCNc2cc(C)nc3c(-c4ccccc4OC)cnn23)cc1OC`, the inhibition was 3.45%.
Take `CC(C)(CO)CN1CCC(n2nccc2NC(=O)C2CCCC2)CC1`: the inhibition was -9.4%.
Take `CCNC(=O)N1c2ccc(OC)cc2C(C)=CC1(C)C`: the inhibition is 18.1%.
With `COc1ccc2c(c1)C(C)=CC(C)(C)N2C(=O)Nc1ccccc1` the figure was 1.41%; with `COc1cccc(C(C#N)N2CCOCC2)c1` (stereo not drawn), -0.56%; with `C/C(=N\NC(=O)CCc1ccc(S(=O)(=O)N2CCOCC2)cc1)c1ccc(OC(F)F)cc1`, 18.9%.
As for `CC(NC(=O)c1ccc(Cn2cc([N+](=O)[O-])cn2)cc1)c1ccccc1` (stereo not drawn), the inhibition was -7.96%.
For `O=C1C(Cl)=C(N2CCCCCC2)C(=O)N1c1ccccc1`, the inhibition was 4.82%.
In the case of `O=C1C(Cl)=C(N2CCOCC2)C(=O)N1c1ccc(Br)cc1`, the inhibition is 12.4%.
Take `CCOc1ccccc1C(=O)NC(C(=O)OCC(=O)NNC(=O)c1cccs1)C(C)C` (stereo not drawn): the inhibition was -2.67%.
With `Cc1cc(NN)nc2ccc(Cl)cc12` the figure was 21%.
For the compound `O=C(Cc1csc(Nc2nc(=S)[nH]c3ccccc23)n1)NCc1ccc(Cl)cc1`, the inhibition is 3.88%.
Turning to `Cc1cc(SCc2ccc(C(F)(F)F)cc2)nc(=O)[nH]1`, the inhibition was 4.23%.
With `Cc1cccc(-c2cc3nc4c(c(NCc5ccco5)n3n2)CCCC4)c1` the figure was 3.78%; with `Clc1cccc(-c2cc3nc4c(c(NCc5ccco5)n3n2)CCCC4)c1`, -4.82%; with `c1coc(-c2nnc(SCc3cn4ccccc4n3)o2)c1`, 2.16%.
For `Brc1ccc(CSc2nnc(-c3ccco3)o2)cc1`, the inhibition is -2.39%.
Take `COc1ccc(-c2c(C)n([O-])c(C)c(-c3ccccc3)[n+]2=O)cc1OC`: the inhibition was -6.67%.
For `Cc1cccc(OCc2nnc(SCC(=O)Nc3ccc(C)c(Cl)c3)o2)c1`, the inhibition is -12%.
As for `Cc1cc(C)cc(NC(=O)CN(C)CC(=O)N(CC(C)C)c2c(N)n(CC(C)C)c(=O)[nH]c2=O)c1`, the inhibition was 1.78%.
For the compound `O=C(O)c1ccccc1Nc1ccccc1C(=O)O`, the inhibition was 5.44%.
To `COc1cc(-c2ccc(NC(C)=O)c(OC)c2)ccc1NC(C)=O` belongs 1.06%; to `CCOc1cc(-n2nc(C)c(C#N)c2N)nc(SC)n1`, -1.98%.
With `COc1cccc(/C=C2\CCCCC2=O)c1`, the inhibition was 8.63%.
For `CC(NC(=O)C12CC3CC(C1)CC(n1cncn1)(C3)C2)C12CC3CC(CC(C3)C1)C2` (stereo not drawn), the inhibition was -7.08%.
`O=C(COC(=O)CCC(=O)N1CCOCC1)Nc1ccc(Br)cc1Br`: the inhibition was 3.75%.
As for `O=C(C1CCCN1S(=O)(=O)c1ccc(Cl)cc1)N1CCCCC1` (stereo not drawn), the inhibition is -2.58%.
In the case of `O=Cc1ccc(N2CCCCC2)cc1`, the inhibition is -6%.
In the case of `Nc1ccc(N2CCN(c3ccc(Cl)c(Cl)c3)CC2)cc1`, the inhibition is 22.2%.
As to `CN1CCN(c2ccc(C(=O)c3ccc(F)cc3)cc2)CC1`, the inhibition was -7.54%.
For the compound `O=C(O)c1ccc(N2CCCCC2)cc1`, the inhibition was 8.04%.
Turning to `CCn1c(SCC(=O)NC2CC2)nnc1-c1ccccc1`, the inhibition was -1.91%.
`COc1ccc(CNC(=O)c2ccccc2NS(C)(=O)=O)cc1`: the inhibition is 1.78%.
Take `C=C(C)CNC(=S)NNC(=O)c1ccncc1`: the inhibition is -3.17%.
In the case of `Cc1cc(C)c(S(=O)(=O)NCCc2ccncc2)c(C)c1`, the inhibition was -0.3%.
In the case of `CC(NC(N)=O)C(=O)Nc1ccc(Cl)c(S(=O)(=O)Nc2ccc(Br)cc2)c1` (stereo not drawn), the inhibition is 10.3%.
To `CCOc1ccc(S(=O)(=O)n2ccc(C)n2)cc1` belongs -9.61%; to `CCOc1ccc(NCCC#N)cc1`, -2.11%; to `CCOc1ccc(NC(=O)NC2CCOC(C)(C)C2)cc1` (stereo not drawn), 22%.
For the compound `Cc1cc(C)c(NC(=O)CSc2nc3c(c(=O)n2C)SC(C)C3)c(C)c1` (stereo not drawn), the inhibition is 3.57%.
Take `Cc1ccc(C)c(NC(=O)CSc2nc3c(c(=O)n2C)SC(C)C3)c1` (stereo not drawn): the inhibition was 8.15%.
Consider `CCC(C)N(NC(C)=O)c1nc(Cl)nc(NC(C)(C)C)n1` (stereo not drawn), for which the inhibition is 7.21%.
For the compound `COc1ccc(/C=N/NC(=O)CN(C2=NS(=O)(=O)c3ccccc32)c2ccccc2)cc1`, the inhibition was 22.5%.
For `CCOC(=O)C1(Cc2cccc(OC)c2)CCN(Cc2ccc(C)s2)CC1`, the inhibition was 11.4%.
For the compound `Cc1ccc(O)c(Cc2cc(C)cc(Cc3cc(C)ccc3O)c2O)c1`, the inhibition is -3.64%.
`Cc1cc(C(C)(C)C)c(O)c(C(C)(C)C)c1`: the inhibition was 17.9%.
To `COc1ccc(OC)c(-c2[nH]nc3c2C(c2ccco2)C(C#N)=C(N)O3)c1` (stereo not drawn) belongs 17.4%; to `CC(=O)Nc1ccc(S(=O)(=O)Nc2nc3ccc([N+](=O)[O-])cc3s2)cc1`, 0.77%.

Broadly, the inhibition is the change of the read-out against control, counted positive when it falls.
